The values that follow come from PubChem BioAssay (NCATS).

Inconclusive results are not listed. Active and inactive are the calls of the source. Unless noted, the call rests on the fitted dose curve; in most records, active means well fitted inhibition curve with a large enough effect; inconclusive means small, poorly fitted or top-dose-only effect; inactive means no such curve, though single readings can be large or run the other way.

One test in a line: S16 Schwann cell PMP22 intronic element firefly luciferase assay (AID 624032).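 Further: plate controls were DMSO for no effect and PTC124 positive control mean for full effect; nearly all actives have a fitted effect of over 30% in size.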 The conditions noted are these: S16 rat Schwann cells, PMP22 element FLuc, 24 h; series mostly up to 57.5 µM; activity change, negative = inhibition: at the top concentration. In a few lines: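 Luciferase reporter of PMP22 intronic-element expression in stably transfected S16 rat Schwann cells, read by ONE-Glo luminescence after 24 h compound exposure at 37 C. Activity scaled between DMSO (0%) and positive-control PTC124; concentration-effect curves quality-classified.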
With `COc1cc(S(C)=O)ccc1-c1nc2ncccc2[nH]1` (centres undefined), the “activity change, negative = inhibition” value is 6.73% (inactive).

Take `Cc1c(Cl)cccc1Nc1ncccc1C(=O)O`: the “activity change, negative = inhibition” value was 34% (inactive).

For `CC(C)CCCC(C)NC(C)C` (centres undefined), the “activity change, negative = inhibition” value was 8.24% (inactive).

In the case of `C[C@H](N)C(=O)N[C@@H](C)P(=O)(O)O`, the “activity change, negative = inhibition” value is 17.1% (inactive).

As for `O=C(O)CC/C=C\CC[C@@H]1[C@@H](N2CCCCC2)[C@@H](O)C[C@@H]1OCc1ccc(-c2ccccc2)cc1`, the “activity change, negative = inhibition” value was -29.9% (inactive).

On to `CCC(C)[C@@H](N)C(=O)O` (some centres undefined), for which the “activity change, negative = inhibition” value was 15.5% (inactive).

With `CC1CCC(NC(=O)N(CCCl)N=O)CC1` (centres undefined), the “activity change, negative = inhibition” value is 161% (inactive).

Turning to `CCOC(=O)Cc1ccc(-c2ccccc2)cc1`, the “activity change, negative = inhibition” value is 4.53% (inactive).

Consider `CN(C)C=Nc1c(I)cc(I)c(CCC(=O)O)c1I`, for which the “activity change, negative = inhibition” value was -25.2% (inactive).

In the case of `O=C(O)CCC/C=C\C[C@@H]1[C@@H](/C=C/[C@@H](O)COc2cccc(C(F)(F)F)c2)[C@H](O)C[C@@H]1O`, the “activity change, negative = inhibition” value is 4.94% (inactive).

In the case of `CCC(Cc1c(I)cc(I)c(O)c1I)C(=O)O` (centres undefined), the “activity change, negative = inhibition” value was -9.92% (inactive).

Take `O=C1CCC(=O)N1CO`: the “activity change, negative = inhibition” value is 3.38% (inactive).

As to `O=C1c2ccccc2C(=O)C1c1ccc(Cl)cc1`, the “activity change, negative = inhibition” value is 3.87% (inactive).

For the compound `O=C(c1cc2ccccc2o1)N1CCN(Cc2ccccc2)CC1`, the “activity change, negative = inhibition” value is 62% (inactive).

With `CC(C)(C)c1ccc2c(S(=O)(=O)O)c(C(C)(C)C)ccc2c1`, the “activity change, negative = inhibition” value is -17.6% (inactive).

Consider `O=C(CCCCCCCCCCCCC1CCCC1)Nc1ccc(S(=O)(=O)c2ccc(NC(=O)CCCCCCCCCCCCC3CCCC3)cc2)cc1`, for which the “activity change, negative = inhibition” value was 2.83% (inactive).

`CCCC(=O)O`: the “activity change, negative = inhibition” value was -0.761% (inactive).

As to `Cc1cccc(Nc2ncccc2C(=O)O)c1C`, the “activity change, negative = inhibition” value is 32.7% (inactive).

With `CC[C@H]1OC(=O)[C@H](C)[C@@H](O[C@H]2C[C@@](C)(OC)[C@@H](O)[C@H](C)O2)C(C)[C@@H](O[C@@H]2O[C@H](C)C[C@H](N(C)C)[C@@H]2O)[C@](C)(OC)C[C@@H](C)C(=O)[C@H](C)[C@@H](O)[C@]1(C)O` (some centres undefined), the “activity change, negative = inhibition” value is -13.5% (inactive).

For `CC/C=C\C/C=C\C/C=C\CCCCCCCC(=O)O`, the “activity change, negative = inhibition” value is -25.4% (inactive).

As for `C[C@H]1O[C@@H](O[C@H]2[C@@H](O)C[C@H](O[C@H]3[C@@H](O)C[C@H](O[C@H]4CC[C@@]5(C)[C@H](CC[C@@H]6[C@@H]5C[C@@H](O)[C@]5(C)[C@@H](C7=CC(=O)OC7)CC[C@]65O)C4)O[C@@H]3C)O[C@@H]2C)C[C@H](O)[C@@H]1O`, the “activity change, negative = inhibition” value was -27.4% (inactive).

`CC1CC(OC(=O)C(O)c2ccccc2)CC(C)(C)C1` (centres undefined): the “activity change, negative = inhibition” value was 2.06% (inactive).

As to `O=C1N=C2SCCN2C(=O)C1Cc1ccc(Cl)cc1` (centres undefined), the “activity change, negative = inhibition” value is 10.2% (inactive).

For the compound `O=C(O)Cc1nn(Cc2ccc(Br)cc2F)c(=O)c2ccccc12`, the “activity change, negative = inhibition” value is 3.88% (inactive).

As to `CCCCCCOC(=O)c1cccnc1`, the “activity change, negative = inhibition” value is 6.72% (inactive).

A further test can be described thus: S16 Schwann cell PMP22 intronic element beta-lactamase assay (AID 624044; calls by dose curve;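 further: 0% = DMSO and -100% = potassium clavulanate positive control; nearly all actives have a fitted effect of over 15% in size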). Conditions: S16 rat Schwann cells, PMP22 element beta-lactamase FRET, 24 h; ratio activity, negative = inhibition: at 38.3 µM (top of the series) unless noted. In outline:
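Rat S16 Schwann cells with beta-Lac driven by a PMP22 intronic element, compound-treated 24 h at 37 °C. LiveBLAzer FRET B/G read: 460 nm normalized to potassium clavulanate vs DMSO; 535 nm FRET as viability; concentration-effect curves classified.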
Consider `COc1cc(S(C)=O)ccc1-c1nc2ncccc2[nH]1` (centres undefined), for which the ratio activity, negative = inhibition is -7.74% (inactive).

As for `Cc1c(Cl)cccc1Nc1ncccc1C(=O)O`, the ratio activity, negative = inhibition is -7.17% (inactive).

As for `CC(C)CCCC(C)NC(C)C` (centres undefined), the ratio activity, negative = inhibition is 5.39% (inactive).

For the compound `C[C@H](N)C(=O)N[C@@H](C)P(=O)(O)O`, the ratio activity, negative = inhibition was 4.18% (inactive).

`O=C(O)CC/C=C\CC[C@@H]1[C@@H](N2CCCCC2)[C@@H](O)C[C@@H]1OCc1ccc(-c2ccccc2)cc1`: the ratio activity, negative = inhibition was -1.41% (inactive).

Turning to `CCC(C)[C@@H](N)C(=O)O` (some centres undefined), the ratio activity, negative = inhibition was 8.55% (inactive).

With `CC1CCC(NC(=O)N(CCCl)N=O)CC1` (centres undefined), the ratio activity, negative = inhibition is 2.89% (inactive).

Regarding `CCOC(=O)Cc1ccc(-c2ccccc2)cc1`, the ratio activity, negative = inhibition is 4.96% (inactive).

With `CN(C)C=Nc1c(I)cc(I)c(CCC(=O)O)c1I`, the ratio activity, negative = inhibition was 2.26% (inactive).

`O=C(O)CCC/C=C\C[C@@H]1[C@@H](/C=C/[C@@H](O)COc2cccc(C(F)(F)F)c2)[C@H](O)C[C@@H]1O`: the ratio activity, negative = inhibition was 4.13% (inactive).

In the case of `CCC(Cc1c(I)cc(I)c(O)c1I)C(=O)O` (centres undefined), the ratio activity, negative = inhibition was 3.55% (inactive).

Take `COC(=O)C(CN)c1c[nH]c2ccc(OC)cc12` (centres undefined): the ratio activity, negative = inhibition is 0.76% (inactive).

With `O=C1c2ccccc2C(=O)C1c1ccc(Cl)cc1`, the ratio activity, negative = inhibition was -9.28% (inactive).

As for `CC(C)(C)c1ccc2c(S(=O)(=O)O)c(C(C)(C)C)ccc2c1`, the ratio activity, negative = inhibition is -0.38% (inactive).

For `CC(=O)Oc1cccc(C(=O)O)c1OC(C)=O`, the ratio activity, negative = inhibition was 10.8% (inactive).

Turning to `N#Cc1ccc2c(c1)N(CCCN1CCC(O)CC1)c1ccccc1S2`, the ratio activity, negative = inhibition is -13.2% (inactive).

Turning to `O=C(CCCCCCCCCCCCC1CCCC1)Nc1ccc(S(=O)(=O)c2ccc(NC(=O)CCCCCCCCCCCCC3CCCC3)cc2)cc1`, the ratio activity, negative = inhibition is 4.78% (inactive).

For the compound `CC[C@H]1OC(=O)[C@H](C)[C@@H](O[C@H]2C[C@@](C)(OC)[C@@H](O)[C@H](C)O2)C(C)[C@@H](O[C@@H]2O[C@H](C)C[C@H](N(C)C)[C@@H]2O)[C@](C)(OC)C[C@@H](C)C(=O)[C@H](C)[C@@H](O)[C@]1(C)O` (some centres undefined), the ratio activity, negative = inhibition was 4.6% (inactive).

Turning to `CC/C=C\C/C=C\C/C=C\CCCCCCCC(=O)O`, the ratio activity, negative = inhibition was 3.48% (inactive).

Take `CC1CC(OC(=O)C(O)c2ccccc2)CC(C)(C)C1` (centres undefined): the ratio activity, negative = inhibition is -3.78% (inactive).

Take `O=C1N=C2SCCN2C(=O)C1Cc1ccc(Cl)cc1` (centres undefined): the ratio activity, negative = inhibition is 0.0729% (inactive).

As to `O=C(O)Cc1nn(Cc2ccc(Br)cc2F)c(=O)c2ccccc12`, the ratio activity, negative = inhibition was 3.04% (inactive).

`CCCCCCOC(=O)c1cccnc1`: the ratio activity, negative = inhibition was 2.38% (inactive).

`COc1ccc(C(=O)CCC(=O)O)c2ccccc12`: the ratio activity, negative = inhibition was -1.03% (inactive).
